From PubChem BioAssay (NCATS) come the findings set out here.

For experiment [1], the target named is Protein phosphatase 1D (Homo sapiens) (UniProt O15297). Briefly: RapidFire Mass Spectrometry qHTS Assay for Modulators of WT P53-Induced Phosphatase 1 (WIP1) (AID 1347424).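 Further: amount of dephosphorylated VEPPL-S-QETFS peptide product formed by WIP1; series mostly up to about 63 µM.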 In a few lines: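 WIP1 (10 nM final) was preincubated 1 h at room temperature with compounds in Tris-HCl pH 7.5, 30 mM MgCl2, TCEP, EGTA, BSA; 2 uM VEPPL-pS-QETFS phosphopeptide was added for 5 min, quenched with formic acid, and dephosphorylated product quantified by RapidFire MS.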
On the technique in general: qHTS replaces the single test concentration by a dilution series.

Experiment [2] in a line: Primary qHTS for inhibitors of La Crosse Virus (LACV) - induced cell death in SH-SY5Y cells (AID 1508616).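 Further: top concentration of the series differs between compounds; higher means more rescue of cells from virus-induced death.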 In a few lines:
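Luminescent ATP readout (ATPLite 1step, 5 min room temperature) measured rescue from LACV-induced death after 6 days of infection at 0.01 MOI; normalized to infected DMSO wells and uninfected DMSO wells.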

Experiment [3] has as its target Calcium and integrin-binding protein 1 (Homo sapiens) (UniProt Q99828). In words: Primary qHTS for Identification of Calcium Integrin Binding Protein 1 (CIB1) Competitor (AID 1508620).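 Further: GST tagged CIB1 binding a fluorescein labelled alphaIIb integrin peptide tracer; top concentration of the series differs between compounds.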 The method in brief: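 Fluorescence polarization competition: CIB1-GST (1 uM final) preincubated with compound 15 min at room temperature, then FITC-labeled alphaIIb peptide (100 nM final) added for another 15 min. Polarization read at Ex 480/Em 540.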

Experiment [4] in a line: Validation qHTS assay for inhibitors of Activation Induced Cytidine Deaminase (AID): UDG Counterscreen signal (AID 1347427). The method in brief:
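Counterscreen read of UDG activity (2 U/mL, 4/3x) in the FRET deamination format with AID (1 uM, 4/3x), DJC20/DJC23 substrates (250 nM, 4x), 4 h at room temperature. NaOH stop, fluorescence at 560 ex/665 em.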

For experiment [5], the target named is Single-stranded DNA cytosine deaminase (Homo sapiens) (UniProt Q9GZX7). Briefly: Validation qHTS assay for inhibitors of Activation Induced Cytidine Deaminase (AID): AID signal (AID 1347429). In a few lines:
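AID and UDG were combined and compounds added at final up to 114 uM, then DJC20/DJC23 FRET substrate was added for 4 hr at room temperature. NaOH was then added for 30 min before fluorescence was read at 540/590 nm.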

The target of experiment [6] is Calcium and integrin-binding protein 1 (Homo sapiens) (UniProt Q99828). Briefly: Validation qHTS for Identification of Calcium Integrin Binding protein 1 (CIB1) Competitor (AID 1508618). In a few lines:
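In this qHTS validation, the LOPAC set (up to 114 uM) was tested for blocking CIB1 binding to a fluorescein-tagged alphaIIb peptide, with FP detection at 480/540 nm.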

Records with an inconclusive call do not appear. Entries that show only a call come without a potency. Active and inactive are the calls of the source. The call rests on the fitted dose curve; in most records, active means well fitted curve in the direction sought with a large enough effect; inconclusive means small, poorly fitted or top-dose-only effect, or another doubt; inactive means no such curve, though single readings can be large; an effect the other way counts as inactive or inconclusive.

Calcium and integrin-binding protein 1 (Homo sapiens), sequence (Q99828 whole entry, looked up): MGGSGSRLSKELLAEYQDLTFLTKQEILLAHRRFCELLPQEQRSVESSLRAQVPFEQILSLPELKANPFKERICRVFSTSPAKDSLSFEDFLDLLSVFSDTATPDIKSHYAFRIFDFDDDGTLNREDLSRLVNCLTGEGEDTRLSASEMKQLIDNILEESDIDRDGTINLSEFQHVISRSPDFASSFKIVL
Protein phosphatase 1D (Homo sapiens), sequence (O15297 whole entry, looked up): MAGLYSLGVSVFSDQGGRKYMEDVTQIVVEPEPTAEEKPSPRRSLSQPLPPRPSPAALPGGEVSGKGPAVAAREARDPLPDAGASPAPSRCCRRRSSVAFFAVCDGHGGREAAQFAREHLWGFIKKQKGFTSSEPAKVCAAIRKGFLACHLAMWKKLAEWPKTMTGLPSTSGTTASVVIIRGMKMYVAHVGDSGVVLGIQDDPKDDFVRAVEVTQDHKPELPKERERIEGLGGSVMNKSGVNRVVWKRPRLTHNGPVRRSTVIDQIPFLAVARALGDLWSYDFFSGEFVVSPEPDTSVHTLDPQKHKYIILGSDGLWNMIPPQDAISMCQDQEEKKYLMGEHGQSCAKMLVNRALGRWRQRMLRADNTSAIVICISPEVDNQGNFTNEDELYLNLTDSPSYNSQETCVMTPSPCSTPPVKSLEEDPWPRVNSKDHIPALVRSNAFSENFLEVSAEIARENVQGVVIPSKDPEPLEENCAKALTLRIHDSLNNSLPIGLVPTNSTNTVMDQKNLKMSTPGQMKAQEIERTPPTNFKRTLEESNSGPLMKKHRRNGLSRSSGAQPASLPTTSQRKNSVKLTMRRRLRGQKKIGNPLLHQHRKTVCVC
Single-stranded DNA cytosine deaminase (Homo sapiens), sequence (Q9GZX7 whole entry, looked up): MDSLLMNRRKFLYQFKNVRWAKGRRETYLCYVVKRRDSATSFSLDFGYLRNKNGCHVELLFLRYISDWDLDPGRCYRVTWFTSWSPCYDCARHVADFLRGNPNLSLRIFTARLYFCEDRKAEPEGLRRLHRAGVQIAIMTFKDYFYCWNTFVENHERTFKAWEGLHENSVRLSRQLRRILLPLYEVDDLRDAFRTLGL

For `CCCCC(CC)COC(=O)c1ccc(N(C)C)cc1` (stereo not given), the Potency result in experiment [1] and in experiment [3] was “inactive” throughout. In addition, in experiment [2], the call was inactive.

`O=C(Nc1ncc([N+](=O)[O-])s1)c1cccs1`: the outcome in experiment [2] was inactive. Also, in experiment [3], the Potency entry is “inactive”.

Consider `O=C1C(CCS(=O)c2ccccc2)C(=O)N(c2ccccc2)N1c1ccccc1` (stereo not given), for which the Potency entry in experiment [1] and in experiment [3] was “inactive” each time. For the same molecule, the result in experiment [2] was inactive.

Turning to `CC(=O)OCC1=C(C(=O)O)N2C(=O)[C@@H](NC(=O)CSc3ccncc3)[C@H]2SC1`, the molecule was classed as inactive in experiment [2]. Besides, the Potency result in experiment [3] is “inactive”.

`CC[C@H](c1ccc(O)cc1)[C@@H](CC)c1ccc(O)cc1`: the outcome in experiment [2] was inactive. For the same molecule, the Potency result in experiment [3] is “inactive”.

For the molecule `CCCCNc1ccc(C(=O)OCCOCCOCCOCCOCCOCCOCCOCCOCCOC)cc1`, the Potency entry in experiment [1] and in experiment [3] was “inactive” throughout. For the same molecule, the molecule was called inactive in experiment [2].

`CO[C@]12C[C@@H](COC(=O)c3cncc(Br)c3)CN(C)[C@@H]1Cc1cn(C)c3cccc2c13`: the Potency entry in experiment [1] and in experiment [3] was “inactive” each time. In addition, in experiment [2], the outcome was inactive.

For the molecule `CN=C(N)NCCC[C@H](N)C(=O)O`, the outcome in experiment [4], in experiment [5], in experiment [2] and in experiment [6] was inactive.

Consider `O=C1C(=O)c2ccccc2C(O)=C1C1CCC(c2ccc(Cl)cc2)CC1` (stereo not given), for which the Potency result in experiment [1] and in experiment [3] was “inactive” throughout.

As to `Cc1cc(CC(=O)O)c(C)n1-c1ccc(Cl)cc1`, the Potency result in experiment [1] and in experiment [3] was “inactive” each time. Further, the result in experiment [2] was inactive.

Turning to `Cc1c(-c2ccccc2)oc2c(C(=O)OCCN3CCCCC3)cccc2c1=O`, the Potency result in experiment [1] and in experiment [3] was “inactive” each time. Besides, in experiment [2], the outcome was inactive.

`OC(C#CCN1CCCC1)(c1ccccc1)c1ccccc1`: the Potency entry in experiment [1] and in experiment [3] was “inactive” in each case. In addition, the molecule was called inactive in experiment [2].

`NC(N)=NCc1cccc(I)c1`: the result in experiment [4], in experiment [5], in experiment [2] and in experiment [6] was inactive.

On to `CCNC(=O)/C=C/c1cccc(Br)c1`, for which the Potency entry in experiment [1] and in experiment [3] was “inactive” throughout. In experiment [2], the molecule was called inactive.
